From PubChem BioAssay (EPA / NIEHS)
Calls of active or inactive are those of the source. The calls were made as follows: active = hit-call score of the fitted dose curve at least 0.9, where 1 is the maximum; inactive = score below 0.9.

The compounds below were run on Cytochrome P450 4A22 (Homo sapiens) (UniProt Q5TCH4) (assay: LTEA_HepaRG_CYP4A22: Life Technologies and Expression Analysis (LTEA) Assay for Cytochrome P450 4A22 (CYP4A22) using HepaRG (AID 2283495)). Details: mRNA level, 48 h; actives raise or lower the signal.
How it was run: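 Differentiated HepaRG cells in serum-free induction medium exposed 48 h in duplicate to eight half-log concentrations up to 100 uM in 0.5% DMSO. CYP4A22 mRNA quantified by TaqMan qRT-PCR, normalized to ACTB, GAPDH and POLR2A; bidirectional fit versus DMSO.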
For `CCOC(=O)CCC(=O)OCC`, the outcome was “inactive”.
For `CCc1c(C(=O)NN2CCCCC2)nn(-c2ccc(Cl)cc2Cl)c1-c1ccc(Br)cc1`, the AC50 was 15.8 µM (active).
For `Nc1nc(N)c2nc(CNc3ccc(C(=O)N[C@@H](CCC(=O)O)C(=O)O)cc3)cnc2n1`, the outcome was “inactive”.
For `CCCCCCCCCCO`, the outcome was “inactive”.
`CCCCN(CCCC)CCCC` was tested, and the outcome was “inactive”.
For `Oc1ccc2ccccc2c1N=Nc1ccccc1`, the outcome was “inactive”.
For `CCOC(=O)C(C)(C)Oc1ccc(Cl)cc1`, the AC50 was 25.7 µM (active).
In the case of `CCCc1cc(=O)[nH]c(=S)[nH]1`, the outcome is reported as “inactive”.
In the case of `CC1(C)CC(N=C=O)CC(C)(CN=C=O)C1` (centres undefined), the outcome is reported as “inactive”.
`CCOc1ccc2c(c1)C(C)=CC(C)(C)N2` was tested, and the outcome was “inactive”.
In the case of `Cc1cccc([N+](=O)[O-])c1C`, the outcome is reported as “inactive”.
For `O=c1[nH]cc(F)c(=O)[nH]1`, the AC50 was 35 µM (active).
With `Cc1cc(=O)[nH]c(=S)[nH]1` the outcome was “inactive”.
`Nc1ccc(S(=O)(=O)c2ccc(N)cc2)cc1` was tested, and the outcome was “inactive”.
With `C=CCOC(=O)c1ccccc1C(=O)OCC=C` the outcome was “inactive”.
With `C=CCc1ccc(O)c(OC)c1` the outcome was “inactive”.
`CCCCCCC(=O)OCC` was tested, and the outcome was “inactive”.
With `CCNc1cccc(C)c1` the outcome was “inactive”.
For `O=c1c(O)c(-c2ccc(O)c(O)c2)oc2cc(O)cc(O)c12`, the outcome was “inactive”.
For `COc1ccc2c(c1)c(CC(=O)O)c(C)n2C(=O)c1ccc(Cl)cc1`, the outcome was “inactive”.
In the case of `COc1ccc(S(=O)(=O)N2C(=O)[C@@](c3ccccc3OC)(N3C[C@H](O)C[C@H]3C(=O)N(C)C)c3cc(Cl)ccc32)c(OC)c1`, the AC50 is reported as 15.8 µM (active).
`CCCCCCCCCCCC(=O)OC` was tested, and the outcome was “inactive”.
In the case of `Cc1ccc(C(C)C)c(O)c1`, the outcome is reported as “inactive”.
For `CCCCCCOCCO`, the outcome was “inactive”.
With `O=C(OCCCCCOC(=O)c1ccccc1)c1ccccc1` the AC50 was 2.98 µM (active).
For `CNCc1cc(F)ccc1Oc1ccc(Cl)c(Cl)c1`, the AC50 was 74.9 µM (active).
For `COC(=O)c1ccc(O)cc1`, the outcome was “inactive”.
For `NC(=O)Cn1c(=O)cc(CCN2CCN(c3nccc4sccc34)CC2)c2ccc(F)cc21`, the AC50 was 62.7 µM (active).

What follows are compounds tested on Cytochrome P450 7A1 (Homo sapiens) (UniProt P22680) (assay: LTEA_HepaRG_CYP7A1: Life Technologies and Expression Analysis (LTEA) Assay for Cytochrome P450 7A1 (CYP7A1) using HepaRG (AID 2283496)). Details: mRNA level, 48 h; actives raise or lower the signal.
How it was run: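 Using 0.5% DMSO as vehicle and baseline, chemicals were tested in duplicate over an 8-point range from 100 uM on HepaRG cells for 48 h; qRT-PCR signals were normalised to ACTB, GAPDH and POLR2A.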
In the case of `CCc1c(C(=O)NN2CCCCC2)nn(-c2ccc(Cl)cc2Cl)c1-c1ccc(Br)cc1`, the AC50 is reported as 37.6 µM (active).
In the case of `CCCCN(CCCC)CCCC`, the outcome is reported as “inactive”.
For `CCOC(=O)C(C)(C)Oc1ccc(Cl)cc1`, the outcome was “inactive”.
With `CCCc1cc(=O)[nH]c(=S)[nH]1` the outcome was “inactive”.
For `CCOc1ccc2c(c1)C(C)=CC(C)(C)N2`, the AC50 was 33.3 µM (active).
For `Cc1cc(=O)[nH]c(=S)[nH]1`, the outcome was “inactive”.
In the case of `Nc1ccc(S(=O)(=O)c2ccc(N)cc2)cc1`, the outcome is reported as “inactive”.
With `C=CCOC(=O)c1ccccc1C(=O)OCC=C` the outcome was “inactive”.
For `CCCCCCC(=O)OCC`, the outcome was “inactive”.
With `O=c1c(O)c(-c2ccc(O)c(O)c2)oc2cc(O)cc(O)c12` the outcome was “inactive”.
For `CCCCCCOCCO`, the outcome was “inactive”.
With `O=C(OCCCCCOC(=O)c1ccccc1)c1ccccc1` the outcome was “inactive”.

Each compound was assayed on Glutathione S-Transferase (GSTA2), GSTA2 (gene 2939) (assay: LTEA_HepaRG_GSTA2: Life Technologies and Expression Analysis (LTEA) Assay for Glutathione S-Transferase (GSTA2) using HepaRG (AID 2283497)). Details: mRNA level, 48 h; actives raise or lower the signal.
How it was run: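 qRT-PCR readout of GSTA2 transcript, normalized to three housekeeping genes, fitted bidirectionally against 0.5% DMSO baseline. Differentiated HepaRG cells received compound for 48 h at 8 concentrations (top 100 uM, half-log steps).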
For `CCOC(=O)CCC(=O)OCC`, the outcome was “inactive”.
For `CCc1c(C(=O)NN2CCCCC2)nn(-c2ccc(Cl)cc2Cl)c1-c1ccc(Br)cc1`, the AC50 was 31.7 µM (active).
With `Nc1nc(N)c2nc(CNc3ccc(C(=O)N[C@@H](CCC(=O)O)C(=O)O)cc3)cnc2n1` the AC50 was 0.12 µM (active).
For `CCCCCCCCCCO`, the outcome was “inactive”.
For `CCCCN(CCCC)CCCC`, the outcome was “inactive”.
In the case of `Oc1ccc2ccccc2c1N=Nc1ccccc1`, the AC50 is reported as 3.38 µM (active).
With `CCOC(=O)C(C)(C)Oc1ccc(Cl)cc1` the outcome was “inactive”.
`CCCc1cc(=O)[nH]c(=S)[nH]1` was tested, and the outcome was “inactive”.
For `CC1(C)CC(N=C=O)CC(C)(CN=C=O)C1` (centres undefined), the outcome was “inactive”.
In the case of `CCOc1ccc2c(c1)C(C)=CC(C)(C)N2`, the outcome is reported as “inactive”.
With `Cc1cccc([N+](=O)[O-])c1C` the outcome was “inactive”.
For `O=c1[nH]cc(F)c(=O)[nH]1`, the AC50 was 78 µM (active).
With `Cc1cc(=O)[nH]c(=S)[nH]1` the outcome was “inactive”.
With `Nc1ccc(S(=O)(=O)c2ccc(N)cc2)cc1` the outcome was “inactive”.
For `C=CCOC(=O)c1ccccc1C(=O)OCC=C`, the outcome was “inactive”.
With `C=CCc1ccc(O)c(OC)c1` the outcome was “inactive”.
`CCCCCCC(=O)OCC` was tested, and the outcome was “inactive”.
In the case of `CCNc1cccc(C)c1`, the outcome is reported as “inactive”.
`C[C@]12C=CC(=O)C=C1CC[C@@H]1[C@@H]2C(=O)C[C@@]2(C)[C@H]1CC[C@]2(O)C(=O)CO` was tested, and the outcome was “inactive”.
With `O=c1c(O)c(-c2ccc(O)c(O)c2)oc2cc(O)cc(O)c12` the outcome was “inactive”.
`COc1ccc2c(c1)c(CC(=O)O)c(C)n2C(=O)c1ccc(Cl)cc1` was tested, and the outcome was “inactive”.
In the case of `COc1ccc(S(=O)(=O)N2C(=O)[C@@](c3ccccc3OC)(N3C[C@H](O)C[C@H]3C(=O)N(C)C)c3cc(Cl)ccc32)c(OC)c1`, the AC50 is reported as 25 µM (active).
For `CCCCCCCCCCCC(=O)OC`, the outcome was “inactive”.
In the case of `Cc1ccc(C(C)C)c(O)c1`, the outcome is reported as “inactive”.
In the case of `CCCCCCOCCO`, the outcome is reported as “inactive”.
For `O=C(OCCCCCOC(=O)c1ccccc1)c1ccccc1`, the outcome was “inactive”.
For `CNCc1cc(F)ccc1Oc1ccc(Cl)c(Cl)c1`, the AC50 was 92.7 µM (active).
With `COC(=O)c1ccc(O)cc1` the outcome was “inactive”.
`NC(=O)Cn1c(=O)cc(CCN2CCN(c3nccc4sccc34)CC2)c2ccc(F)cc21` was tested, and the AC50 was 50 µM (active).
